The results in this text go back to PubChem BioAssay (NCATS).

Active and inactive are the calls of the source. Calls follow the shape of the dose curve; as a rule, active = well fitted activation curve with a large enough effect; inconclusive = small, poorly fitted or top-dose-only effect; inactive = flat fitted curve, though single readings scatter.

A short description of this test: Confirmation and Secondary Assay for Modulators of Hemoglobin Beta Chain Splicing at IVS2 705 locus (AID 930).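 Also: HeLa cells stably expressing the EGFP-705 splicing reporter; GFP fluorescence per well restored by corrected splicing of the IVS2-705 intron in EGFP; % of control where 0% means no effect.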 The conditions noted are these: HeLa EGFP-705 splicing reporter, GFP fluorescence, 48 h; series mostly up to 46.1 µM; activation: at the top concentration. In short, it runs like this:
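Read-out: total peak GFP fluorescence per well (488 nm excitation, 500-520 nm emission) by laser-scanning cytometry. Cells: HeLa EGFP-705 splicing reporter, 2 days compound exposure in Optimem/2% FCS.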
Regarding `COc1cc(C(=O)NCc2ccc(OCCN(C)C)cc2)cc(OC)c1OC`, the “activation” value is 0.332% (inactive). The result for `O=C(O)CCC(=O)Nc1ccc(S(=O)(=O)Nc2nccs2)cc1` reads 1.5% (inactive). The result for `O=C1C(O)=C(O)C(=O)C(O)=C1O` reads 0.88% (inactive); that for `O=C1C(CCS(=O)c2ccccc2)C(=O)N(c2ccccc2)N1c1ccccc1` (stereo unspecified), 0.214% (inactive).

For `CN(C)CCOC(=O)C(c1ccccc1)C1(O)CCCC1` (stereo unspecified), the “activation” value was 1.52% (inactive).

As for `O=C(O)CCNC(=O)c1ccccc1`, the “activation” value was 0.441% (inactive). The result for `Nc1ccc(C(=O)NCC(=O)O)cc1` reads -1.05% (inactive). Regarding `Oc1c(Cl)cc(Cl)c(Cl)c1Cc1c(O)c(Cl)cc(Cl)c1Cl`, the “activation” value is 0.756% (inactive).

In the case of `CCC(Cc1c(I)cc(I)c(N)c1I)C(=O)O` (stereo unspecified), the “activation” value was -0.654% (inactive). With `O=C(CCCN1CC=C(n2c(=O)[nH]c3ccccc32)CC1)c1ccc(F)cc1`, the “activation” value is 2.92% (inactive). The result for `CCN(CC)CCOc1ccc2c(c1)C(=O)c1cc(OCCN(CC)CC)ccc1-2` reads 0.727% (inactive); that for `CC(=O)NO`, 0.324% (inactive); that for `CCOC(=O)[C@H](CCc1ccccc1)N[C@@H](C)C(=O)N1[C@H](C(=O)O)C[C@H]2CCCC[C@@H]21`, 1.38% (inactive). Turning to `CC(=O)Nc1ccc(S(=O)(=O)Nc2ccc([N+](=O)[O-])cc2)cc1`, the “activation” value is 0.527% (inactive). The result for `O=C(O)P(=O)(O)O` reads 1.87% (inactive). The result for `CC(C(=O)O)c1cccc(Oc2ccccc2)c1` (stereo unspecified) reads 3.05% (inactive); that for `CCN(CC)CCNC(=O)COc1ccc(OC)cc1`, 4.64% (inactive); that for `COc1cc(N)c(Cl)cc1C(=O)NC1CCN(Cc2ccccc2)CC1`, -0.532% (inactive). The result for `CCOC(=O)c1ccc(N)cc1` reads 2.61% (inactive).

As to `CCN(CC)CCNC(=O)c1cc(Br)c(N)cc1OC`, the “activation” value was -1.03% (inactive). The result for `OCCOCCN1CCN(C2=Nc3ccccc3Sc3ccccc32)CC1` reads 0.159% [at 38.3 µM] (inactive).
